Each structure is given as a SMILES string. This is part of a sample that, as a whole, favours compounds with a hit. Of some 83,000 tested, about 20% had one in any assay.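 Negative percent growth values reflect cell death: -40 means 40% of the cells present at the start died, and -100 means all died.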 A number with no mark means an inactive call. Active and inactive are the calls of the source.

The experiment deals with NCI-H23 lung. Description: NCI-60 one-dose screen, 48 h (100 = growth as untreated, 0 = no growth, -100 = all killed). The conditions noted are these: 10 µM unless noted. As to the method:
Growth inhibition of the NCI-H23 human Non-Small Cell Lung tumor cell line is measured as a screen for anti-cancer activity. Cells are grown in 96 well plates and exposed to the test compound for 48 hours. Compounds are tested at a single concentration, which is 10^-5 M for most compounds. The reported endpoint is percent growth (GI% or GIPRCNT), where numbers from 0 - 100% represent growth inhibition, and numbers from -100% - 0 represent cell death. For example, a value of 40 represents 60% growth inhibition. A value of 0 means no net growth occurred over the course of the experiment. A value of -40 indicates 40% of cells at the beginning of the experiment died by the end of the experiment. A value of -100 means all cells are dead at the end of the experiment.
NCI-60 Human Tumor Cell Lines Screen was performed using the standard one-dose NCI protocol, which is described in more detail at https://dtp.cancer.gov/discovery_development/nci-60/default.htm.
Compounds with GIPRCNT values below 10 were considered active. Activity score was based on GIPRCNT using the following formula: […]
Score is 0 for GIPRCNT values of 100 or above, 50 for GIPRCNT values of 0, and 100 for GIPRCNT values of -100.
With `CN1CCN(Cc2ccc(NC(=O)c3[nH]ncc3Nc3ncnc4sc5c(c34)CCCC5)cc2)CC1`, the growth is -63.7% (active). As for `COc1ccc(Cc2cc(-c3ccccc3C)n[nH]c2=O)cc1`, the figure is 98.6%. In the case of `Cc1c(NC(=O)OC[C@@H]2COCCN2)cn2ncnc(Nc3ccc4c(cnn4Cc4cccc(F)c4)c3)c12`, the growth was -12.9% (active). As for `Cc1oc2c(C(=O)N/N=C\c3ccc(O)cc3O)c[nH]c2c1C`, the figure is 40.7%; as for `Nc1nc(=S)c2ncn(C3OC(COC(=O)c4ccc(Cl)cc4)C(OC(=O)c4ccc(Cl)cc4)C3OC(=O)c3ccc(Cl)cc3)c2[nH]1` (stereo not given), 91.9%; as for `Cn1ccnc1C(=O)/C=C/c1ccc(CC(=O)Nc2ccc(C(F)(F)F)cc2)cc1`, 19.4%. As for `CN1CCN(c2ccc(C(=O)Nc3n[nH]c4ccc(Cc5cc(F)cc(F)c5)cc34)c(NC3CCOCC3)c2)CC1`, the figure is 11%; as for `COc1cccc2cc(-c3nc(C4CCC(C(=O)O)CC4)n4ncnc(N)c34)[nH]c12` (stereo not given), 7.94% (active); as for `CC12O[C@H](C[C@@H](OC(=O)CCC(=O)O)[C@H]1O)n1c3ccccc3c3c4c(c5c6ccccc6n2c5c31)C(=O)NC4=O`, 12.3%. With `CC(=O)OC1Oc2ccccc2-c2oc(=O)c(-c3cc4ccc(N(C)C)cc4oc3=O)cc21` (stereo not given) the figure was 36.4%; with `C[C@H]1Oc2cc(cnc2N)-c2c(nn(C)c2C#N)CN(C)C(=O)c2ccc(F)cc21`, 84%; with `CCN(CC)CCNc1ccc(N=Nc2cnc3ccccc3c2)c2ccccc12`, -92.6% (active). Regarding `CNC(=O)c1cc(Oc2ccc(NC(=O)Nc3cc(C(C)(C)C)nn3-c3ccc4ncccc4c3)c(F)c2)ccn1`, the growth was -49.5% (active).

For `COc1cc(Nc2ncc(F)c(Nc3ccc4c(n3)N(COP(=O)(O)O)C(=O)C(C)(C)O4)n2)cc(OC)c1OC`, the growth was 29.7%. As for `Cc1nc(-c2cn3c(n2)-c2ccc(-c4cnn(C(C)(C)C(N)=O)c4)cc2OCC3)n(C(C)C)n1`, the figure is 54.5%; as for `Cc1cc(C(O)CN(C)C)cc2c1ccc1cc(C(C)C)ccc12` (stereo not given), 30.1%. `O=C(Nc1ccc(-c2ccnc(Nc3ccc(N4CCOCC4)cc3)n2)cc1)[C@@H]1CCCN1`: the growth was 65.6%. With `O=C(NC1CCNCC1)c1[nH]ncc1NC(=O)c1c(Cl)cccc1Cl` the figure was -12.1% (active). On to `Cc1nc2cc(-c3nn(C(C)C)c4ncnc(N)c34)ccc2o1`, for which the growth was -0.166% (active).

Consider `CCOC(=O)C1=C(C)NC(=O)NC1c1cc(=O)oc2ccc(C)cc12` (stereo not given), for which the growth was 96.9%.

For the compound `NN1C(=O)CSC1=S`, the growth is 97.5%. As for `C=CCC(=O)N[C@H](/C=C/C(=O)O)Cc1ccc(-c2cc(Cl)cc(Cl)c2)cc1`, the figure is 92.7%; as for `O=C(Cn1cncn1)Nc1ccc(-c2nc3ccccc3s2)cc1`, 87.5%. As for `CCCNC(=O)c1cn2ncnc(Nc3cc(C(=O)NC4CC4)ccc3C)c2c1C`, the figure is 24.6%. As to `Cc1ncc(-c2ccnc(Nc3ccc(S(C)(=O)=O)cc3)n2)n1C(C)C`, the growth was -33.8% (active). As for `CCN1CCN(c2nc(C)cc(N(CCNc3ccnc4cc(Cl)ccc34)Cc3ccc4c(c3)OCO4)n2)CC1`, the figure is 67.5%.

Consider `O=C1NC(=O)/C(=C/c2ccc3nccc(-c4ccncc4)c3c2)S1`, for which the growth is -17.4% (active). With `N#CCNC(=O)c1ccc(-c2ccnc(Nc3ccc(N4CCOCC4)cc3)n2)cc1` the figure was 29.6%.

Regarding `COCC(=O)NC/C=C/c1ccc2ncnc(Nc3ccc(Oc4ccc(C)nc4)c(C)c3)c2c1`, the growth is 39.3%. With `NC(=O)c1n[nH]n2c1nc(=O)c1c3c(sc12)CCCC3` the figure was 101%. As for `Nc1c2c(c(O)c3c1=C(CO)C=N3)=NCCS2`, the figure is -43.9% (active); as for `CO[C@H]1C[C@@H]2CC[C@@H](C)[C@@](O)(O2)C(=O)C(=O)N2CCCC[C@H]2C(=O)O[C@H]([C@H](C)C[C@@H]2CC[C@@H](OC(=O)C(C)(CO)CO)[C@H](OC)C2)CC(=O)[C@H](C)/C=C(\C)[C@@H](O)[C@@H](OC)C(=O)[C@H](C)C[C@H](C)\C=C/C=C/C=C/1C`, 44.4%. As for `CCN1CCN(c2cc(C)nc(N(CCCNc3ccnc4cc(Cl)ccc34)Cc3cccs3)n2)CC1`, the figure is 49%.

Consider `COC(=O)CC[C@@H](C)[C@H]1CC[C@H]2C3CC[C@@H]4C[C@@H]5CC[C@]4(C)[C@@]3(O5)[C@H](Br)[C@@H](Br)[C@]12C` (stereo not given in full), for which the growth is 81.1%. As for `COc1ccc(-c2nocc2-c2cc(OC)c(OC)c(OC)c2)cc1`, the figure is 19.2%; as for `CC(=Nc1ccccc1)C1=C(O)C(Cc2ccccc2)NC1=O` (stereo not given), -1.27% (active). With `Cc1ccc(-[n+]2c3cc(N)c(C)cc3nc3cc(C)c(Nc4ccccc4)cc32)cc1` the figure was -74.4% (active); with `Ic1ccccc1-c1ccccc1`, 102%; with `Cc1ccc(-n2nc(C(C)(C)C)cc2NC(=O)NCc2cc(F)ccc2Oc2ccc3c(cnn3CCO)c2)cc1`, 20.8%. With `Cc1ccc(Nc2nccc(N(C)c3ccc4c(C)n(C)nc4c3)n2)cc1S(N)(=O)=O` the figure was 15.6%.
